ALDH1A1 inh: qHTS Assay for Inhibitors of Aldehyde Dehydrogenase 1 (ALDH1A1); actives 7.3% (n = 220,000); Potency, µM (series often up to 75.3 µM), actives largely listed as inhibitors; Purified ALDH1A1, NADH fluorescence, propionaldehyde substrate; Aldehyde dehydrogenase 1A1 (Homo sapiens), P00352
IMPase cell inh: qHTS Assay for Identifying the Cell-Membrane Permeable IMPase Inhibitors; Inositol monophosphatase 1 (Rattus norvegicus), P97697; CHO-M1 cells, IP1 accumulation, HTRF TR-FRET ratio; inhibition (IP1 accumulation), % at 46.1 µM; 120,000 tested, under 10 active; AID 901, 2007; active = well fitted curve in the direction sought with a large enough effect in the signal ratio, not every such curve was filed as active; inconclusive = small, poorly fitted or top-dose-only effect, or a change in a side signal; inactive = no such curve, though single readings can be large or run the other way; the % refers to the signal ratio;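 note: cells stimulated with carbachol in lithium chloride buffer; higher means more IMPase inhibition seen as more IP1 and lower FRET ratio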
Target sequence (P97697 whole entry, looked up): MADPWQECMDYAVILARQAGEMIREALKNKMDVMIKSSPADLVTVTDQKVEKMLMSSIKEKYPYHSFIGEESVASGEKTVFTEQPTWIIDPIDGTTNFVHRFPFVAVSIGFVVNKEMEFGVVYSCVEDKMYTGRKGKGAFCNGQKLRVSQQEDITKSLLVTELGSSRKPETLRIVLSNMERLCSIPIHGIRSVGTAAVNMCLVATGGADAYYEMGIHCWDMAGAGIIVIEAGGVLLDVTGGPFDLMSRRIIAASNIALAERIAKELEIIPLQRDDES
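Carbachol-driven Gq signalling in CHO-M1 cells (2000/well) generates IP1. Compounds that block IMPase raise IP1 and so reduce the FRET signal from Eu-anti-IP1 and d2-IP1 after a 10 min room-temperature lysis.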
HPGD block: qHTS Assay for Inhibitors of HPGD (15-Hydroxyprostaglandin Dehydrogenase) | 15-hydroxyprostaglandin dehydrogenase [NAD(+)] (Homo sapiens), P15428 | actives 4.3% (n = 150,000) | Potency, µM, hits mostly inhibitors | purified HPGD, NADH fluorescence kinetic, PGE2 substrate
Target sequence (P15428 whole entry, looked up): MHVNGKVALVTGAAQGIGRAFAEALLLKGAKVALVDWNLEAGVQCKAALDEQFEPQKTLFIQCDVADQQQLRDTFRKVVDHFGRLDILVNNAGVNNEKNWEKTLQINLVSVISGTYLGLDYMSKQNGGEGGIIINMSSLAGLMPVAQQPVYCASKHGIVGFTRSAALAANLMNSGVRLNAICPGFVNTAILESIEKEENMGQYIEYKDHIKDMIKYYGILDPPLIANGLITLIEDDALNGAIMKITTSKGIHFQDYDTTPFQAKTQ
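NADH formation kinetics: reaction with 30 uM PGE2 and 1 mM NAD+ (final), 20 nM enzyme, Tris-HCl pH 8 with Tween 20, after 15 min compound preincubation at room temperature. Fluorescence change, last versus first of five reads.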
PNC inhibitor: High Content Assay for Compounds that inhibit the Assembly of the Perinucleolar Compartment | actives 3.1% (n = 140,000) | PC3M PTB-GFP, PNC prevalence imaging, 16 h; hits give low values | activity change (PNC), negative = inhibition, % at 10 µM;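 active = readout at or below -70, meaning at least 70% loss of cells showing the perinucleolar compartment, a nuclear body marking cancer cells; inconclusive = readout between -30 and a set limit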
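Compounds are pinned in duplicate onto adhered PC3M cells stably expressing GFP-tagged PTB and incubated 16 h at 37 C. Cells are then fixed, nuclei stained with Hoechst, and PNC-positive cells counted.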
Luc counter: Counterscreen for Luciferase (Kinase-Glo TM) Inhibition | Luciferin 4-monooxygenase (Photuris pensylvanica), Q27757 | Kinase-Glo luciferase, ATP luminescence, 8 min | Potency, µM (titrated, usually from 38.3 µM), most hits filed as inhibitors | actives 0.28% (n = 200,000); active = well fitted inhibition curve with a large enough effect; inconclusive = small, poorly fitted or top-dose-only effect; note: nearly all actives have a fitted effect of over 60% in size
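Substrate mix (final 50 mM imidazole pH 7.2, 50 mM KCl, 7 mM MgCl2, 10 uM ATP, 0.01% Tween 20, 0.05% BSA) plus pin-tool compound, then Kinase-Glo detection mix; 8 min ambient, luminescence read.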
LMNA splice mod: qHTS Assay for Modulators of Lamin A Splicing. AID 1487, 2009. Potency, µM (titrated, usually from 46.1 µM), usual class: inhibitors. actives 0.01% (n = 200,000). HeLa LMNA splicing GFP/RFP minigene ratio, 48 h; active = well fitted inhibition curve with a large enough effect in the signal ratio, with a control signal flat, not every such curve was filed as active; inconclusive = small, poorly fitted or top-dose-only effect, or effect the other way, or a change in a side signal; the % refers to the signal ratio
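S3 HeLa stable clones carrying a lamin A-EGFP splicing minigene plus DsRed2 were seeded at 600 cells/well in Opti-MEM with 2% FBS, pin-dosed and incubated 48 h at 37°C. Acumen cytometry (488 nm) gave the GFP/RFP total-intensity ratio.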
Large screens that a line does not name were inactive. Hits are enriched below; roughly 10% of the tested compounds scored in any of these assays. Unless noted, calls come from the whole dose curve; as a rule, active = well fitted inhibition curve with a large enough effect (not every such curve was filed as active); inconclusive = small, poorly fitted or top-dose-only effect, or another doubt; inactive = no such curve, though single readings can be large or run the other way.

CC(C)(C)N1C(=O)[C@H]2[C@@H]3[C@H](O)C=CC(=O)[C@H]3CC[C@H]2C1=O	none (no result: IMPase cell inh, HPGD block, PNC inhibitor, Luc counter, LMNA splice mod)
CCOC(=O)c1c(NC(=O)COc2cccc(C(F)(F)F)c2)sc2c1CCCCC2	none (no result: ALDH1A1 inh, HPGD block, PNC inhibitor, Luc counter, LMNA splice mod)
O=C(O)CC[C@@H](C(=O)O)N1C(=O)[C@@H]2[C@@H]3CC[C@H](C3)[C@@H]2C1=O	none (no result: IMPase cell inh, PNC inhibitor, LMNA splice mod)
COc1ccccc1N1CCN(C(=O)CSc2ncnc3scc(-c4ccccc4)c23)CC1	ALDH1A1 inh inconclusive, LMNA splice mod inconclusive
CN(C)CCCNC(=O)COc1ccc(Br)cc1Cl	PNC inhibitor -87.3, LMNA splice mod inconclusive (no result: IMPase cell inh)
O=C(CO/N=C/c1ccccc1OC(F)F)NC1CCCCC1	HPGD block 25.1µM (no result: IMPase cell inh)
O=S(=O)(c1ccccc1F)N(Cc1ccco1)Cc1nnc(-c2ccccc2Br)o1	ALDH1A1 inh 14µM, HPGD block 25µM, LMNA splice mod inconclusive
CCN(C(=O)c1ccc2c(Cl)c3c(nc2c1)CCC3)c1cccc(C)c1	ALDH1A1 inh inconclusive, HPGD block 12.6µM, LMNA splice mod inconclusive (no result: IMPase cell inh)
O=C(c1ccccc1)c1cc2ccc(O)cc2oc1=O	ALDH1A1 inh inconclusive, HPGD block inconclusive, Luc counter 11µM
Cc1ccc2c(CC(=O)NCc3ccco3)coc2c1C	ALDH1A1 inh 25.1µM, HPGD block 2.82µM, LMNA splice mod inconclusive
Cc1ccc(C2CC(=O)Oc3cc(C)c(Cl)cc32)cc1 (stereo not given)	none (no result: IMPase cell inh, PNC inhibitor, LMNA splice mod)
O=P(O)(CCc1ccccc1)CN1CCCCC1	PNC inhibitor -82.4
O[C@H](CNc1ccccn1)c1ccccc1	none (no result: IMPase cell inh, PNC inhibitor, LMNA splice mod)
CCOC(=O)c1ccc(NC(=O)CSc2ccc(-c3sc(C)nc3C)nn2)cc1	none (no result: ALDH1A1 inh, IMPase cell inh, HPGD block, PNC inhibitor, Luc counter)
COc1ccccc1N1CCN(C(=O)/C=C/c2ccco2)CC1	none (no result: IMPase cell inh)
COc1ccccc1N1CCN(CC(=O)Nc2ccc(C)c(F)c2)CC1	ALDH1A1 inh 14µM, LMNA splice mod inconclusive
O=C(NCCCCNC(=O)c1ccco1)c1ccco1	none
CC(C)Cn1c(-c2ccc(F)cc2)n[nH]c1=S	ALDH1A1 inh inconclusive, HPGD block 28µM
CCCCN1C(=O)CN(C2CCCCCC2)C(=O)C1c1ccc(OCC)c(OC)c1 (stereo not given)	none (no result: ALDH1A1 inh, IMPase cell inh, HPGD block, PNC inhibitor, Luc counter)
CCc1ccc2nc3n[nH]c(N)c3cc2c1	ALDH1A1 inh inconclusive, HPGD block 28.2µM, LMNA splice mod inconclusive
Cc1nn2c(=O)cc(COC(=O)c3ccc(NC(=O)c4cccc(Br)c4)cc3)nc2s1	none (no result: ALDH1A1 inh, IMPase cell inh, HPGD block, PNC inhibitor, Luc counter)
CCC(CC)C(=O)Nc1nnc(SCC(=O)N2CCN(c3ccccc3OC)CC2)s1	ALDH1A1 inh 13µM
CCOC(=O)c1sc(NC(=O)c2cccnc2)nc1C	IMPase cell inh inconclusive
COc1ccc(-c2nc3c(c4c2C[C@H](c2ccccc2)OC4)CN(S(=O)(=O)c2ccc(C)cc2)CC3)c(C)c1	ALDH1A1 inh inconclusive, LMNA splice mod inconclusive (no result: IMPase cell inh, PNC inhibitor)
CN1CCCc2cc(C=O)ccc21	ALDH1A1 inh 0.2µM, HPGD block inconclusive
CCOC(=O)c1sc(NC(=O)c2ccc(Br)o2)cc1C	ALDH1A1 inh inconclusive, HPGD block inconclusive, Luc counter inconclusive
Cc1cc(C(=O)O)ccc1-n1c(C)cc(C=C2C(=O)c3ccccc3C2=O)c1C	ALDH1A1 inh 10µM (no result: IMPase cell inh, HPGD block, PNC inhibitor, Luc counter, LMNA splice mod)
C[C@H]1/C=C\CC(=O)NCc2cccc(c2)CNC(=O)N[C@H]1c1ccccc1	none (no result: IMPase cell inh, PNC inhibitor, LMNA splice mod)
COCC(C)NC(=O)NC1(C(F)(F)F)Oc2ccc(Cl)cc2O1 (stereo not given)	ALDH1A1 inh 22.4µM, PNC inhibitor inconclusive, LMNA splice mod inconclusive (no result: HPGD block, Luc counter)
COCCNc1ncnc2ccc(-c3c(C)noc3C)cc12	ALDH1A1 inh inconclusive, LMNA splice mod 2.8µM (no result: IMPase cell inh, HPGD block, PNC inhibitor, Luc counter)
Cc1ccc(/C=N/OC(=O)c2nn(C)cc2Cl)cc1	none (no result: IMPase cell inh, HPGD block, PNC inhibitor, LMNA splice mod)
CCN(CC)c1ccc(/C=N/NC(=O)c2cccc(S(=O)(=O)Nc3ccccc3OC)c2)c(O)c1	LMNA splice mod inconclusive (no result: IMPase cell inh)
CC(C)(C)c1cc(NC(=O)COC(=O)c2ccc3c(=O)n4c(nc3c2)CCC4)n(-c2ccccc2)n1	ALDH1A1 inh 4µM
CCOC(=O)Cn1c(=O)c2c(nc(N3CCCCC3)n2Cc2ccccc2)n(C)c1=O	ALDH1A1 inh 14µM, LMNA splice mod inconclusive
CCCOc1ccc(CNC(=O)Cn2c(=O)oc3ccccc32)cc1	IMPase cell inh inconclusive, PNC inhibitor inconclusive, LMNA splice mod inconclusive
COc1cc(OC)c(NC(=O)c2cc(C)nc3c2c(C)nn3-c2ccc(C)cc2)cc1Cl	none (no result: ALDH1A1 inh, IMPase cell inh, HPGD block, PNC inhibitor, Luc counter)

Assay outcomes deposited in PubChem by National Center for Advancing Translational Sciences (NCATS).
